Values joined by “and” are separate entries in the source; they are usually repeats but may differ in a detail not shown here. Equal values may be shown once. The whole screen tested about 5,500 compounds, of which about 2,000 (36%) were called active. Inconclusive results (about 18%) are left out. Cut-off read from the data, not from the text of the source: active = normalized growth mostly below about 0.91 (no sharp cut-off); inconclusive = no clear call, values can overlap the other calls; inactive = mostly above about 0.92. The list shows a part of the results.
Experiment: chemical genetic growth profiling, strain panel (AID 1159580);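 note: tested at 20 µM; growth read once vehicle control cultures reached saturation at 30 °C; 1 = growth at the plate median or of vehicle wells; lower values mean less growth of the strain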
Details: S. cerevisiae deletion strains, growth OD

Measured: normalized growth

CC1(C)C2CC(=O)[C@]3(C)C(CC[C@@]4(C)[C@H](c5ccoc5)OC(=O)[C@H]5O[C@]543)[C@@]2(C)C(=O)C[C@H]1O (stereo not given in full)
inactive: locus YAL013W, strain DEP1, hits give low values 1.03 | locus YAL021C, strain ccr4, hits give low values 1.01 | locus YAL026C, strain drs2, hits give low values 1 | locus YAL030W, strain snc1, hits give low values 1.01 | locus YBL061C, strain skt5, hits give low values 1 | locus YBR009C, strain hhf1, hits give low values 0.992 | locus YBR021W, strain FUR4, hits give low values 0.995 | locus YBR023C, strain chs3, hits give low values 1.02 | locus YBR171W, strain sec66, hits give low values 1.01 | locus YBR229C, strain ROT2, hits give low values 1 | locus YBR231C, strain swc5, hits give low values 1 | locus YBR279W, strain paf1, hits give low values 1.01 | locus YCL011C, strain gbp2, hits give low values 1.02 | locus YCL016C, strain dcc1, hits give low values 1.01 | locus YCL029C, strain bik1, hits give low values 1.01 | locus YCL061C, strain MRC1, hits give low values 1 | locus YCL069W, strain vba3, hits give low values 1.01 | locus YCR088W, strain abp1, hits give low values 1.01 | locus YDL005C, strain med2, hits give low values 1 | locus YDL035C, strain GPR1, hits give low values 0.975 | locus YDL040C, strain nat1, hits give low values 1 | locus YDL074C, strain BRE1, hits give low values 1.03 | locus YDL101C, strain DUN1, hits give low values 1.03 | locus YDL185W, strain tfp1, hits give low values 1.02 | locus YDL192W, strain arf1, hits give low values 1.01 | locus YDR001C, strain nth1, hits give low values 1 | locus YDR069C, strain doa4, hits give low values 0.995 | locus YDR101C, strain arx1, hits give low values 1 | locus YDR137W, strain rgp1, hits give low values 1.06 | locus YDR150W, strain NUM1, hits give low values 1 | locus YDR159W, strain sac3, hits give low values 1.01 | locus YDR162C, strain NBP2, hits give low values 0.983 | locus YDR195W, strain ref2 0.977 | locus YDR297W, strain sur2, hits give low values 1.01 | locus YDR318W, strain mcm21, hits give low values 1.01 | locus YDR334W, strain swr1, hits give low values 1.01 | locus YDR335W, strain msn5, hits give low values 0.999 | locus YDR388W, hits give low values 1.01 | locus YDR392W, strain spt3, hits give low values 1.01 | locus YDR502C, strain sam2, hits give low values 1.02 | locus YEL003W, strain gim4, hits give low values 1.01 | locus YEL037C, strain rad23, hits give low values 1 | locus YEL061C, strain CIN8 (second series), hits give low values 0.996 | locus YEL061C, strain CIN8, hits give low values 1 | locus YER015W, strain faa2, hits give low values 0.995 | locus YER016W, strain bim1, hits give low values 1.01 | locus YER110C, hits give low values 1.02 | locus YER111C, strain swi4, hits give low values 1.01 | locus YER155C, strain BEM2 (second series), hits give low values 1.02 | locus YER155C, strain BEM2, hits give low values 1 | locus YER167W, strain BCK2, hits give low values 0.993 | locus YFR010W, strain ubp6, hits give low values 0.997 | locus YGL078C, strain dbp3, hits give low values 1.01 | locus YGL086W, strain mad1, hits give low values 1.01 | locus YGL167C, strain pmr1, hits give low values 1.01 | locus YGL173C, strain kem1, hits give low values 1.02 | locus YGL227W, strain vid30, hits give low values 1.01 | locus YGL240W, strain doc1, hits give low values 1.03 | locus YGL248W, strain PDE1, hits give low values 1.03 | locus YGL253W, strain hxk2, hits give low values 1 | locus YGR078C, strain PAC10, hits give low values 1.03 | locus YGR135W, strain pre9, hits give low values 1.01 | locus YGR252W, strain gcn5, hits give low values 0.993 | locus YHR013C, strain ard1, hits give low values 1.01 | locus YHR027C, strain rpn1, hits give low values 1.01 | locus YHR030C, strain SLT2, hits give low values 0.992 and 1.02 | locus YHR079C, strain IRE1 (second series), hits give low values 1.02 | locus YHR079C, strain IRE1, hits give low values 1.02 | locus YHR094C, strain hxt1, hits give low values 1.02 | locus YHR129C, strain ARP1, hits give low values 1.01 | locus YHR142W, strain chs7, hits give low values 0.999 | locus YHR200W, strain rpn10, hits give low values 1.01 | locus YIL066C, strain RNR3, hits give low values 0.979 | locus YIL073C, strain SPO22, hits give low values 1.03 | locus YIL125W, strain kgd1, hits give low values 1.01 | locus YIR030C, strain dcg1, hits give low values 1.02 | locus YJL092W, strain hpr5, hits give low values 1 | locus YJL095W, strain BCK1 (second series), hits give low values 1.01 | locus YJL095W, strain BCK1, hits give low values 1.06 and 1.03 | locus YJL115W, strain asf1, hits give low values 1 | locus YJL129C, strain trk1, hits give low values 1.03 | locus YJL134W, strain LCB3, hits give low values 0.999 | locus YJL154C, strain vps35, hits give low values 1 | locus YJL164C, strain tpk1, hits give low values 1 | locus YJL166W, strain qcr8, hits give low values 1.01 | locus YJL168C, strain set2, hits give low values 1.01 | locus YJL187C, strain SWE1 (second series), hits give low values 1.05 | locus YJR043C, strain POL32, hits give low values 0.963 | locus YJR066W, strain TOR1, hits give low values 0.956 | locus YJR075W, strain HOC1, hits give low values 1.03 | locus YKL009W, strain mrt4, hits give low values 1.03 | locus YKL068W, hits give low values 1.01 | locus YKL085W, strain MDH1 (second series), hits give low values 1 | locus YKL085W, strain MDH1, hits give low values 1 | locus YKL160W, strain elf1, hits give low values 1.01 | locus YKL190W, strain CNB1, hits give low values 1.01 | locus YKR001C, strain vps1, hits give low values 1.05 | locus YKR026C, strain gcn3, hits give low values 1 | locus YKR091W, strain srl3, hits give low values 1 | locus YLL001W, strain dnm1, hits give low values 1.01 | locus YLL026W, hits give low values 1.01 | locus YLL041C, strain sdh2, hits give low values 0.998 | locus YLR027C, strain aat2, hits give low values 1.01 | locus YLR039C, strain RIC1, hits give low values 1.02 | locus YLR058C, strain SHM2, hits give low values 1.02 | locus YLR102C, strain apc9, hits give low values 1.02 | locus YLR113W, strain HOG1, hits give low values 0.981 | locus YLR221C, strain rsa3, hits give low values 1 | locus YLR258W, strain gsy2, hits give low values 1.01 | locus YLR262C, strain YPT6 (second series), hits give low values 0.982 | locus YLR262C, strain YPT6, hits give low values 1 | locus YLR268W, strain sec22, hits give low values 1.02 | locus YLR320W, strain mms22, hits give low values 1.01 | locus YLR330W, strain CHS5, hits give low values 1 | locus YLR342W, strain FKS1 (second series), hits give low values 0.988 | locus YLR342W, strain FKS1, hits give low values 1.01 | locus YLR357W, strain rsc2, hits give low values 0.994 | locus YLR370C, strain arc18, hits give low values 0.996 | locus YLR371W, strain rom2, hits give low values 1.02 | locus YLR384C, strain iki3, hits give low values 1.01 | locus YLR418C, strain cdc73, hits give low values 1.03 | locus YML016C, strain PPZ1, hits give low values 0.997 | locus YML032C, strain rad52, hits give low values 1.01 | locus YML120C, strain ndi1, hits give low values 1.01 | locus YML124C, strain tub3, hits give low values 1.01 | locus YMR058W, strain fet3, hits give low values 1 | locus YMR078C, strain ctf18, hits give low values 1.02 | locus YMR125W, strain sto1, hits give low values 1.02 | locus YMR129W, hits give low values 1.02 | locus YMR205C, strain PFK2, hits give low values 1 | locus YMR223W, strain ubp8, hits give low values 1.01 | locus YMR231W, strain pep5, hits give low values 1.01 | locus YMR263W, strain SAP30, hits give low values 1.04 | locus YMR307W, strain GAS1, hits give low values 1.04 | locus YNL067W, strain RPL9B, hits give low values 1.05 | locus YNL071W, strain lat1, hits give low values 1 | locus YNL153C, strain GIM3, hits give low values 1.04 | locus YNL183C, strain NPR1, hits give low values 0.962 | locus YNL209W, strain ssb2, hits give low values 0.997 | locus YNL233W, strain BNI4, hits give low values 1.04 | locus YNL248C, strain rpa49, hits give low values 1.02 | locus YNL250W, strain rad50, hits give low values 1.02 | locus YNL271C, strain bni1, hits give low values 1.01 | locus YNL298W, strain CLA4, hits give low values 1.02 | locus YNL307C, strain MCK1, hits give low values 1.02 | locus YNL322C, strain KRE1 (second series), hits give low values 1.03 | locus YNR049C, strain mso1, hits give low values 0.995 | locus YNR052C, strain pop2, hits give low values 1.02 | locus YOL012C, strain htz1 2.06 | locus YOL147C, strain pex11, hits give low values 1.02 | locus YOR001W, strain rrp6, hits give low values 0.995 | locus YOR061W, strain CKA2, hits give low values 0.999 | locus YOR069W, strain VPS5, hits give low values 1.01 | locus YOR070C, strain gyp1, hits give low values 1.01 | locus YOR080W, strain dia2, hits give low values 0.997 | locus YOR083W, strain WHI5, hits give low values 1.01 | locus YOR106W, strain vam3, hits give low values 1 | locus YOR136W, strain idh2, hits give low values 1.03 | locus YOR144C, strain elg1, hits give low values 1.01 | locus YOR184W, strain ser1, hits give low values 1.01 | locus YOR231W, strain MKK1, hits give low values 1.02 | locus YOR265W, strain rbl2, hits give low values 0.99 | locus YOR270C, strain vph1, hits give low values 0.948 | locus YOR290C, strain snf2, hits give low values 1.01 | locus YOR316C, strain cot1, hits give low values 1.01 | locus YPL051W, strain arl3, hits give low values 1.01 | locus YPL078C, strain atp4, hits give low values 1.01 | locus YPL106C, strain sse1, hits give low values 1.01 | locus YPL240C, strain hsp82, hits give low values 1.02 | locus YPL256C, strain CLN2, hits give low values 1.01 | locus YPR119W, strain clb2, hits give low values 1.01 | locus YPR141C, strain kar3, hits give low values 1.01 | locus YPR163C, strain tif3, hits give low values 1.01 | locus YPR167C, strain met16, hits give low values 1.01 | strain wtn01, hits give low values 1.02
